# Measurements reported in article PMC11062922 (Nature Chemical Biology, 2023).
# Like-named read-outs stand apart in the source and are kept apart here.
# Columns and labels:
# SYK = settings: read-out: apparent Kd, n = 1
# TNK2 = settings: read-out: apparent Kd, n = 1
# [1] = compound concentrations:100 nM and 1000 nM (sheet 'Lestaurtinib' of Supplementary Table 1),run:Lestaurtinib_02748_R1,Plate:MR024
# [2] = compound concentrations:100 nM and 1000 nM (sheet 'Lestaurtinib' of Supplementary Table 1),run:Lestaurtinib_02752_R1,Plate:MR025
# [3] = compound concentrations:100 nM and 1000 nM (sheet 'Lestaurtinib' of Supplementary Table 1),run:Lestaurtinib_02752_R2,Plate:MR025
# [4] = compound concentrations:100 nM and 1000 nM (sheet 'Lestaurtinib' of Supplementary Table 1),run:Lestaurtinib_02765_R2,Plate:MR026
# [5] = compound concentrations:100 nM and 1000 nM (sheet 'Lestaurtinib' of Supplementary Table 1),run:Lestaurtinib_02765_R3,Plate:MR026
# [6] = compound concentrations:100 nM and 1000 nM (sheet 'Lestaurtinib' of Supplementary Table 1),run:Lestaurtinib_02766_R1,Plate:MR027
# [7] = compound concentrations:100 nM and 1000 nM (sheet 'Lestaurtinib' of Supplementary Table 1),run:Lestaurtinib_02766_R3,Plate:MR027
# [8] = compound concentrations:100 nM and 1000 nM (sheet 'Lestaurtinib' of Supplementary Table 1),run:Lestaurtinib_02768_R1,Plate:MR028
# [9] = compound concentrations:100 nM and 1000 nM (sheet 'Lestaurtinib' of Supplementary Table 1),run:Lestaurtinib_02768_R2,Plate:MR028
# [10] = compound concentrations:100 nM and 1000 nM (sheet 'Lestaurtinib' of Supplementary Table 1),run:Lestaurtinib_02795_R1,Plate:MR022
# [11] = compound concentrations:100 nM and 1000 nM (sheet 'Lestaurtinib' of Supplementary Table 1),run:Lestaurtinib_02795_R3,Plate:MR022
# [12] = compound concentrations:100 nM and 1000 nM (sheet 'Lestaurtinib' of Supplementary Table 1),run:Lestaurtinib_02802_R1,Plate:MR029
# [13] = compound concentrations:100 nM and 1000 nM (sheet 'Lestaurtinib' of Supplementary Table 1),run:Lestaurtinib_02802_R3,Plate:MR029
# [14] = compound concentrations:100 nM and 1000 nM (sheet 'Lestaurtinib' of Supplementary Table 1),run:Lestaurtinib_02896_R1,Plate:MR030
# [15] = compound concentrations:100 nM and 1000 nM (sheet 'Lestaurtinib' of Supplementary Table 1),run:Lestaurtinib_02896_R3,Plate:MR030
# [16] = compound concentrations:100 nM and 1000 nM (sheet 'Lestaurtinib' of Supplementary Table 1),run:Lestaurtinib_03172_R3,Plate:MR031
# [17] = compound concentrations:100 nM and 1000 nM (sheet 'Lestaurtinib' of Supplementary Table 1),run:Lestaurtinib_03252_R1,Plate:MR032
# [18] = compound concentrations:100 nM and 1000 nM (sheet 'Lestaurtinib' of Supplementary Table 1),run:Lestaurtinib_03260_R3,Plate:MR033
substance,measurement,setting,value
Lestaurtinib,potency estimated from few doses,SYK; [1],393 nM
same,potency estimated from few doses,"SYK; compound concentrations:100 nM and 1000 nM (sheet 'Lestaurtinib' of Supplementary Table 1),run:Lestaurtinib_02748_R2,Plate:MR024",196 nM
same,potency estimated from few doses,SYK; [2],510 nM
same,potency estimated from few doses,SYK; [3],136 nM
same,potency estimated from few doses,SYK; [4],169 nM
same,potency estimated from few doses,SYK; [5],182 nM
same,potency estimated from few doses,SYK; [6],211 nM
same,potency estimated from few doses,SYK; [7],441 nM
same,potency estimated from few doses,SYK; [8],484 nM
same,potency estimated from few doses,SYK; [9],424 nM
same,potency estimated from few doses,SYK; [10],460 nM
same,potency estimated from few doses,"SYK; compound concentrations:100 nM and 1000 nM (sheet 'Lestaurtinib' of Supplementary Table 1),run:Lestaurtinib_02795_R2,Plate:MR022",141 nM
same,potency estimated from few doses,SYK; [11],259 nM
same,potency estimated from few doses,SYK; [12],239 nM
same,potency estimated from few doses,SYK; [13],451 nM
same,potency estimated from few doses,SYK; [14],253 nM
same,potency estimated from few doses,SYK; [15],217 nM
same,potency estimated from few doses,"SYK; compound concentrations:100 nM and 1000 nM (sheet 'Lestaurtinib' of Supplementary Table 1),run:Lestaurtinib_03172_R2,Plate:MR031",595 nM
same,potency estimated from few doses,SYK; [16],400 nM
same,potency estimated from few doses,SYK; [17],149 nM
same,potency estimated from few doses,"SYK; compound concentrations:100 nM and 1000 nM (sheet 'Lestaurtinib' of Supplementary Table 1),run:Lestaurtinib_03252_R2,Plate:MR032",222 nM
same,potency estimated from few doses,"SYK; compound concentrations:100 nM and 1000 nM (sheet 'Lestaurtinib' of Supplementary Table 1),run:Lestaurtinib_03260_R2,Plate:MR033",224 nM
same,potency estimated from few doses,SYK; [18],130 nM
same,potency estimated from few doses,"TNK2; compound concentrations:100 nM and 1000 nM (sheet 'Lestaurtinib' of Supplementary Table 1),run:Lestaurtinib_02339_R3,Plate:MR001",44 nM
same,potency estimated from few doses,"TNK2; compound concentrations:100 nM and 1000 nM (sheet 'Lestaurtinib' of Supplementary Table 1),run:Lestaurtinib_02364_R1,Plate:MR002",69.8 nM
same,potency estimated from few doses,"TNK2; compound concentrations:100 nM and 1000 nM (sheet 'Lestaurtinib' of Supplementary Table 1),run:Lestaurtinib_02364_R2,Plate:MR002",56.4 nM
same,potency estimated from few doses,"TNK2; compound concentrations:100 nM and 1000 nM (sheet 'Lestaurtinib' of Supplementary Table 1),run:Lestaurtinib_02364_R3,Plate:MR002",61.3 nM
same,potency estimated from few doses,"TNK2; compound concentrations:100 nM and 1000 nM (sheet 'Lestaurtinib' of Supplementary Table 1),run:Lestaurtinib_02367_R1,Plate:MR003",66.6 nM
same,potency estimated from few doses,"TNK2; compound concentrations:100 nM and 1000 nM (sheet 'Lestaurtinib' of Supplementary Table 1),run:Lestaurtinib_02367_R2,Plate:MR003",52.8 nM
same,potency estimated from few doses,"TNK2; compound concentrations:100 nM and 1000 nM (sheet 'Lestaurtinib' of Supplementary Table 1),run:Lestaurtinib_02381_R1,Plate:MR004",50 nM
same,potency estimated from few doses,"TNK2; compound concentrations:100 nM and 1000 nM (sheet 'Lestaurtinib' of Supplementary Table 1),run:Lestaurtinib_02381_R2,Plate:MR004",65.5 nM
same,potency estimated from few doses,"TNK2; compound concentrations:100 nM and 1000 nM (sheet 'Lestaurtinib' of Supplementary Table 1),run:Lestaurtinib_02407_R3,Plate:MR005",54.4 nM
same,potency estimated from few doses,"TNK2; compound concentrations:100 nM and 1000 nM (sheet 'Lestaurtinib' of Supplementary Table 1),run:Lestaurtinib_02422_R1,Plate:MR006",44.1 nM
same,potency estimated from few doses,"TNK2; compound concentrations:100 nM and 1000 nM (sheet 'Lestaurtinib' of Supplementary Table 1),run:Lestaurtinib_02422_R3,Plate:MR006",48 nM
same,potency estimated from few doses,"TNK2; compound concentrations:100 nM and 1000 nM (sheet 'Lestaurtinib' of Supplementary Table 1),run:Lestaurtinib_02437_R3,Plate:MR007",14.1 nM
same,potency estimated from few doses,"TNK2; compound concentrations:100 nM and 1000 nM (sheet 'Lestaurtinib' of Supplementary Table 1),run:Lestaurtinib_02438_R2,Plate:MR008",43.2 nM
same,potency estimated from few doses,"TNK2; compound concentrations:100 nM and 1000 nM (sheet 'Lestaurtinib' of Supplementary Table 1),run:Lestaurtinib_02443_R2,Plate:MR009",44.4 nM
same,potency estimated from few doses,"TNK2; compound concentrations:100 nM and 1000 nM (sheet 'Lestaurtinib' of Supplementary Table 1),run:Lestaurtinib_02443_R3,Plate:MR009",62 nM
same,potency estimated from few doses,"TNK2; compound concentrations:100 nM and 1000 nM (sheet 'Lestaurtinib' of Supplementary Table 1),run:Lestaurtinib_02473_R1,Plate:MR010",52.5 nM
same,potency estimated from few doses,"TNK2; compound concentrations:100 nM and 1000 nM (sheet 'Lestaurtinib' of Supplementary Table 1),run:Lestaurtinib_02473_R3,Plate:MR010",23.2 nM
same,potency estimated from few doses,"TNK2; compound concentrations:100 nM and 1000 nM (sheet 'Lestaurtinib' of Supplementary Table 1),run:Lestaurtinib_02482_R1,Plate:MR011",54.7 nM
same,potency estimated from few doses,"TNK2; compound concentrations:100 nM and 1000 nM (sheet 'Lestaurtinib' of Supplementary Table 1),run:Lestaurtinib_02482_R2,Plate:MR011",59.1 nM
same,potency estimated from few doses,"TNK2; compound concentrations:100 nM and 1000 nM (sheet 'Lestaurtinib' of Supplementary Table 1),run:Lestaurtinib_02482_R3,Plate:MR011",60.1 nM
same,potency estimated from few doses,"TNK2; compound concentrations:100 nM and 1000 nM (sheet 'Lestaurtinib' of Supplementary Table 1),run:Lestaurtinib_02487_R1,Plate:MR012",51.2 nM
same,potency estimated from few doses,"TNK2; compound concentrations:100 nM and 1000 nM (sheet 'Lestaurtinib' of Supplementary Table 1),run:Lestaurtinib_02487_R3,Plate:MR012",44.6 nM
same,potency estimated from few doses,"TNK2; compound concentrations:100 nM and 1000 nM (sheet 'Lestaurtinib' of Supplementary Table 1),run:Lestaurtinib_02496_R2,Plate:MR013",48.4 nM
same,potency estimated from few doses,"TNK2; compound concentrations:100 nM and 1000 nM (sheet 'Lestaurtinib' of Supplementary Table 1),run:Lestaurtinib_02496_R3,Plate:MR013",38.5 nM
same,potency estimated from few doses,"TNK2; compound concentrations:100 nM and 1000 nM (sheet 'Lestaurtinib' of Supplementary Table 1),run:Lestaurtinib_02566_R1,Plate:MR014",51.6 nM
same,potency estimated from few doses,"TNK2; compound concentrations:100 nM and 1000 nM (sheet 'Lestaurtinib' of Supplementary Table 1),run:Lestaurtinib_02566_R2,Plate:MR014",58.8 nM
same,potency estimated from few doses,"TNK2; compound concentrations:100 nM and 1000 nM (sheet 'Lestaurtinib' of Supplementary Table 1),run:Lestaurtinib_02572_R1,Plate:MR015",37.5 nM
same,potency estimated from few doses,"TNK2; compound concentrations:100 nM and 1000 nM (sheet 'Lestaurtinib' of Supplementary Table 1),run:Lestaurtinib_02572_R2,Plate:MR015",46.2 nM
same,potency estimated from few doses,"TNK2; compound concentrations:100 nM and 1000 nM (sheet 'Lestaurtinib' of Supplementary Table 1),run:Lestaurtinib_02572_R3,Plate:MR015",49.3 nM
same,potency estimated from few doses,"TNK2; compound concentrations:100 nM and 1000 nM (sheet 'Lestaurtinib' of Supplementary Table 1),run:Lestaurtinib_02577_R1,Plate:MR016",55.6 nM
same,potency estimated from few doses,"TNK2; compound concentrations:100 nM and 1000 nM (sheet 'Lestaurtinib' of Supplementary Table 1),run:Lestaurtinib_02577_R2,Plate:MR016",56.4 nM
same,potency estimated from few doses,"TNK2; compound concentrations:100 nM and 1000 nM (sheet 'Lestaurtinib' of Supplementary Table 1),run:Lestaurtinib_02577_R3,Plate:MR016",62.6 nM
same,potency estimated from few doses,"TNK2; compound concentrations:100 nM and 1000 nM (sheet 'Lestaurtinib' of Supplementary Table 1),run:Lestaurtinib_02584_R1,Plate:MR017",56.4 nM
same,potency estimated from few doses,"TNK2; compound concentrations:100 nM and 1000 nM (sheet 'Lestaurtinib' of Supplementary Table 1),run:Lestaurtinib_02584_R2,Plate:MR017",64.8 nM
same,potency estimated from few doses,"TNK2; compound concentrations:100 nM and 1000 nM (sheet 'Lestaurtinib' of Supplementary Table 1),run:Lestaurtinib_02601_R1,Plate:MR018",77.3 nM
same,potency estimated from few doses,"TNK2; compound concentrations:100 nM and 1000 nM (sheet 'Lestaurtinib' of Supplementary Table 1),run:Lestaurtinib_02606_R1,Plate:MR019",55.6 nM
same,potency estimated from few doses,"TNK2; compound concentrations:100 nM and 1000 nM (sheet 'Lestaurtinib' of Supplementary Table 1),run:Lestaurtinib_02606_R3,Plate:MR019",54.4 nM
same,potency estimated from few doses,"TNK2; compound concentrations:100 nM and 1000 nM (sheet 'Lestaurtinib' of Supplementary Table 1),run:Lestaurtinib_02624_R2,Plate:MR020",52.3 nM
same,potency estimated from few doses,"TNK2; compound concentrations:100 nM and 1000 nM (sheet 'Lestaurtinib' of Supplementary Table 1),run:Lestaurtinib_02724_R2,Plate:MR021",56.1 nM
same,potency estimated from few doses,"TNK2; compound concentrations:100 nM and 1000 nM (sheet 'Lestaurtinib' of Supplementary Table 1),run:Lestaurtinib_02741_R2,Plate:MR023",224 nM
same,potency estimated from few doses,TNK2; [1],38.5 nM
same,potency estimated from few doses,"TNK2; compound concentrations:100 nM and 1000 nM (sheet 'Lestaurtinib' of Supplementary Table 1),run:Lestaurtinib_02748_R3,Plate:MR024",52.3 nM
same,potency estimated from few doses,TNK2; [2],57.7 nM
same,potency estimated from few doses,TNK2; [3],46.1 nM
same,potency estimated from few doses,TNK2; [4],115 nM
same,potency estimated from few doses,TNK2; [5],75.6 nM
same,potency estimated from few doses,TNK2; [6],51.8 nM
same,potency estimated from few doses,"TNK2; compound concentrations:100 nM and 1000 nM (sheet 'Lestaurtinib' of Supplementary Table 1),run:Lestaurtinib_02766_R2,Plate:MR027",15.7 nM
same,potency estimated from few doses,TNK2; [7],41.6 nM
same,potency estimated from few doses,TNK2; [8],60 nM
same,potency estimated from few doses,TNK2; [9],56.1 nM
same,potency estimated from few doses,TNK2; [10],49.4 nM
same,potency estimated from few doses,TNK2; [11],160 nM
same,potency estimated from few doses,TNK2; [12],71.2 nM
same,potency estimated from few doses,TNK2; [13],9.76 nM
same,potency estimated from few doses,TNK2; [14],61.8 nM
same,potency estimated from few doses,TNK2; [15],53.9 nM
same,potency estimated from few doses,"TNK2; compound concentrations:100 nM and 1000 nM (sheet 'Lestaurtinib' of Supplementary Table 1),run:Lestaurtinib_03172_R1,Plate:MR031",45.6 nM
same,potency estimated from few doses,TNK2; [16],48.7 nM
same,potency estimated from few doses,TNK2; [17],75.4 nM
same,potency estimated from few doses,"TNK2; compound concentrations:100 nM and 1000 nM (sheet 'Lestaurtinib' of Supplementary Table 1),run:Lestaurtinib_03260_R1,Plate:MR033",115 nM
same,potency estimated from few doses,TNK2; [18],59.2 nM
